For assay [1], the system named is DLD1. Nature of the assay: cell viability (CellTiter-Glo) relative to plate median (fraction of plate median); higher = more viable cells. Particulars: 5 µM; treatment time 24 h; reporter: 7TFP. Summed up:
(§1)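 Normalisation used webcellHTS2 in additive mode without log transformation, scaling each well's luminescence to the plate median. The luminescence was firefly luciferase or CellTiterGlo, read on a Tecan F500 from parallel plates of colorectal cancer cells stably transduced with lentiviral TCF/Wnt firefly luciferase reporters. Those cells had been given library compounds at a final 5 µM for 24 h, and two independent replicates were averaged.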

A further assay relates to HCT116. The description is as above. To be noted: 5 µM; treatment time 24 h; reporter: TCF4/Wnt. Summed up: as §1
Assay [2] relates to SW480. The description is as above. Particulars: 5 µM; treatment time 24 h; reporter: 7TFP. Summed up: as §1
Assay [3] has as its system DLD1. In words: TCF/Wnt firefly luciferase reporter signal relative to plate median (fraction of plate median); higher = higher Wnt reporter signal. Particulars: 5 µM; treatment time 24 h; reporter: 7TFP. A digest of the protocol: as §1
Assay [4] concerns SW480. Described as above. Particulars: 5 µM; treatment time 24 h; reporter: 7TFP. A digest of the protocol:
as §1

± gives the standard deviation of the averaged measurements.

Take `CC(C)CCC[C@@H](C)C1CC[C@H]2[C@@H]3CCC4CC(=O)CC[C@]4(C)[C@H]3CC[C@]12C` (stereo not given in full): the cell viability came out at 0.999 ± 0.016 with DLD1 [1], 1.01 ± 0.031 in the assay on HCT116 and 1.02 ± 0.021 with SW480 [2]. In addition, the “TCF/Wnt firefly luciferase reporter signal” value turned out to be 0.955 ± 0.045 in the assay with DLD1 [3] and 0.97 ± 0.071 in the assay on SW480 [4].
In the case of `CC1(C)[C@@H](O)CC[C@]2(C)[C@H]3C(=O)C=C4[C@@H]5C[C@@](C)(C(=O)O)CC[C@]5(C)CC[C@@]4(C)[C@]3(C)CC[C@@H]12`, the cell viability with DLD1 [1] worked out at 1.01 ± 0.059; in the assay with HCT116, 1.03 ± 0.098; in the assay with SW480 [2] it was 1.05 ± 0.057. Moreover, the “TCF/Wnt firefly luciferase reporter signal” value in the assay on DLD1 [3] is 1.04 ± 0.22; in the assay with SW480 [4], 1.12 ± 0.13.
The matching figures for `CCOC(=O)C1=C(C)NC(C)=C(C(=O)OC)C1c1cccc([N+](=O)[O-])c1` (stereo not given): 0.964 ± 0.03, 1.02 ± 0.15, 0.95 ± 0.057, 1.06 ± 0.035 and 1.01 ± 0.039.
Regarding `CN(C)CCC(c1ccccc1)c1ccccn1` (stereo not given), the cell viability in the assay on DLD1 [1] came out at 0.973 ± 0.039; in the assay with HCT116, 1 ± 0.18; in the assay on SW480 [2], 0.963 ± 0.032. The “TCF/Wnt firefly luciferase reporter signal” value in the assay on DLD1 [3] came to 1.16 ± 0.035; in the assay with SW480 [4], 1.055 ± 0.0071.
For `CN(C)[C@@H]1C(O)=C(C(N)=O)C(=O)[C@@]2(O)C(O)=C3C(=O)c4c(O)ccc(Cl)c4[C@@H](O)[C@H]3C[C@@H]12`, the cell viability was determined as 0.943 ± 0.025 with DLD1 [1], 0.96 ± 0.071 in the assay with HCT116 and 0.959 ± 0.0085 in the assay on SW480 [2]. Besides, the “TCF/Wnt firefly luciferase reporter signal” value with DLD1 [3] came out at 0.924 ± 0.067; in the assay with SW480 [4], 0.983 ± 0.039.
In the same order, the values of `NCCNCCNCCN` are 1.03, 0.986 ± 0.049, 1.01 ± 0.064, 0.999 ± 0.058 and 1.03 ± 0.052.
The matching figures for `NCCCCCC(=O)O`: 0.888 ± 0.054, 1.02 ± 0.014, 0.972 ± 0.083, 1 ± 0.11 and 1.01 ± 0.081.
In the same order, the values of `CO/N=C(\C(=O)N[C@@H]1C(=O)N2C(C(=O)O)=C(COC(N)=O)CS[C@H]12)c1ccco1` are 0.915 ± 0.088, 0.949 ± 0.023, 0.938 ± 0.027, 0.976 ± 0.1 and 1.13 ± 0.028.
On to `COc1ccc2c(c1)OCC(Cc1ccc(OC)c(OC(C)=O)c1)C2=O` (stereo not given), for which the results for the cell viability in the assay with DLD1 [1], in the assay on HCT116 and in the assay with SW480 [2] were 1.025 ± 0.0071, 0.919 ± 0.059 and 1.03, respectively. The “TCF/Wnt firefly luciferase reporter signal” value with DLD1 [3] worked out at 0.969 ± 0.12; with SW480 [4] it was 0.858 ± 0.18.
For the molecule `C=C(C)[C@H]1C(=O)[C@H]2O[C@@]2(C)C(=O)[C@@H](O)[C@H](C(=C)C)CCC2=C[C@H]1OC2=O` [bipinnapterolide A], the values for the cell viability in the assay with DLD1 [1], in the assay on HCT116 and in the assay with SW480 [2] were 1.17 ± 0.071, 1.04 ± 0.092 and 1.01 ± 0.033, respectively. Besides, the entries for the “TCF/Wnt firefly luciferase reporter signal” value with DLD1 [3] and in the assay with SW480 [4] were 0.971 ± 0.042 and 0.913 ± 0.12, respectively.
As to `O=C(/C=C/c1ccc(O)cc1)c1ccc(O)cc1O`, the figures for the cell viability with DLD1 [1], in the assay on HCT116 and in the assay with SW480 [2] were 0.97 ± 0.012, 1.03 ± 0.08 and 0.968 ± 0.0099, respectively. The figures for the “TCF/Wnt firefly luciferase reporter signal” value with DLD1 [3] and in the assay with SW480 [4] were 1 ± 0.15 and 0.862 ± 0.076, respectively.
As for `Oc1c(Cl)cc(Cl)c2cccnc12`, the cell viability in the assay with DLD1 [1] was 0.9925 ± 0.00071; with HCT116, 1.02 ± 0.081; with SW480 [2], 0.963 ± 0.033. The “TCF/Wnt firefly luciferase reporter signal” value is 1.03 ± 0.16 with DLD1 [3] and 1.07 ± 0.021 in the assay with SW480 [4].
`CC(COc1ccccc1)N(CCCl)Cc1ccccc1` (stereo not given): the figures for the cell viability with DLD1 [1], in the assay on HCT116 and in the assay with SW480 [2] were 1 ± 0.057, 1.05 ± 0.028 and 0.978 ± 0.025, respectively. Further, the “TCF/Wnt firefly luciferase reporter signal” value with DLD1 [3] came to 1.05 ± 0.21; in the assay with SW480 [4] it was 1.03 ± 0.014.
The matching figures for `CCCCCC1C(=O)CCC1CC(=O)OC` (stereo not given): 0.99 ± 0.057, 1.03 ± 0.084, 1.025 ± 0.0071, 1.08 ± 0.05 and 1.03 ± 0.066.

(Values after the supplement of paper PMC6522484.)
